Experimental data from the supplement of paper PMC10338343.
± gives the standard deviation.

system: EfPiwi piRISC loaded with piRNA #1 (26 nt); test: pre-steady-state target cleavage rate (min^-1); auxiliary factor: 500 nM Ephydatia muelleri Gtsf1; guide: piRNA #1 5'p-UGAGGUAGUAGGUUGUAUAGUAUCCA; MIWI and MILI are mouse PIWI proteins and EfPiwi is from a freshwater sponge; tags in brackets are library labels; higher = faster piRNA-guided slicing of the target
Description: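 Cleave-'n-Seq: a library of target RNAs (target site in constant flanks) at […] was incubated with 1 nM active freshwater sponge Ephydatia fluviatilis Piwi piRISC (synthetic 5'-monophosphorylated piRNA guide) with or without 500 nM EmGtsf1 at 33 °C for 1 min to 16 h. Uncleaved targets were sequenced and the pooled three trials fitted to a burst-and-steady-state model to give the pre-steady-state cleavage rate (min^-1). Sequence is the target site only. Fits with R² ≤ 0 are excluded.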

GGAGACCAUUCUAUACUACCUACUACCUCA and GGAGAGGAGUACUAUACAACCUACUACCUCA are within error of each other in “pre-steady-state target cleavage rate” value: 0.00741 ± 0.0044 for the first, 0.00348 ± 0.003 for the second.

GGAGUGGAUACUAUACAACCAACUACGUCA and GGAGAGGAUACUAUACAACCUACUACCAUCA are within error of each other in “pre-steady-state target cleavage rate” value: 0.00367 ± 0.0011 for the first, 0.00705 ± 0.0029 for the second.

“GGAGACCUAUGAAUACAACCUACUACCUCA [g2:g18:cont:t1A]” and GGAGUGGAUACUAUACAACAUACUACCUCA are within error of each other in “pre-steady-state target cleavage rate” value: 0.00706 ± 0.0032 for the first, 0.00987 ± 0.0037 for the second.

GGAGACCUUACUAUACAACCGACUACCUCA and GGAGACCUAUCUAUACAACCUAGUACCUCA are within error of each other in “pre-steady-state target cleavage rate” value: 0.00553 ± 0.0036 for the first, 0.00361 ± 0.0027 for the second.

Going from GGAGUGGAUACUUUACAUCCUACUACCUCA to GGAGUGGAUACUAUAGCAACCUACUACCUCA, the “pre-steady-state target cleavage rate” value rises from 0.0043 ± 0.0029 to 0.0919 ± 0.034.

GGAGUGGAUACUAUUCAACGUACUACCUCA and GGAGUGGAUACUAUACAACCUACUACCACA are within error of each other in “pre-steady-state target cleavage rate” value: 0.00373 ± 0.0014 for the first, 0.00561 ± 0.0019 for the second.

GGAGAGGAUACUAUACUUCCUACUACCUCA and GGAGACCUAUGUAAUACAACCUACUACCUCA are within error of each other in “pre-steady-state target cleavage rate” value: 0.00555 ± 0.0051 for the first, 0.00412 ± 0.0028 for the second.

GGAGACCUUACUAUACAACCUACUACCCCA and GGAGACCUAACUAUACAACCUACUACUUCA are within error of each other in “pre-steady-state target cleavage rate” value: 0.00566 ± 0.0032 for the first, 0.00438 ± 0.0028 for the second.

GGAGAGGAUACUAUACAACCUUCUACCUGA and GGAGACGAUACUAUACAACCUAUCUACCUCA are within error of each other in “pre-steady-state target cleavage rate” value: 0.00393 ± 0.0023 for the first, 0.00473 ± 0.0019 for the second.

GGAGUGGAUACUAUACAACCUACUACUCUCA and GGAGACCAUACUAUACAACCUAACUACCUCA are within error of each other in “pre-steady-state target cleavage rate” value: 0.00513 ± 0.0029 for the first, 0.00707 ± 0.0033 for the second.

GGAGACGAUACUAUACAAUCCUACUACCUCA and GGAGUGGAUACUAUACAACCUUGUACCUCA are within error of each other in “pre-steady-state target cleavage rate” value: 0.0069 ± 0.004 for the first, 0.00568 ± 0.0024 for the second.

GGAGAGCAUACUAUACAAGCUACUACCUCA and GGAGACCUUACUACUACAACCUACUACCUCA are within error of each other in “pre-steady-state target cleavage rate” value: 0.00318 ± 0.0023 for the first, 0.00852 ± 0.0036 for the second.

GGAGUGGAUACUAUUCAAGCUACUACCUCA and GGAGACCUAACUAUACAAACCUACUACCUCA are within error of each other in “pre-steady-state target cleavage rate” value: 0.0053 ± 0.0025 for the first, 0.00462 ± 0.0028 for the second.

GGAGACCUUACUAUACAACCUACUAUCUCA and GGAGAGGAUACUAUACAACCUACUACAUCA are within error of each other in “pre-steady-state target cleavage rate” value: 0.00831 ± 0.0039 for the first, 0.00573 ± 0.0027 for the second.

GGAGACGAUACUAUAGAACCUACUACCUCA and GGAGUGGAUACUAUACUACCUACUACCUCA are within error of each other in “pre-steady-state target cleavage rate” value: 0.00433 ± 0.0017 for the first, 0.00816 ± 0.0037 for the second.

GGAGAGCAUACUAUACUACCUACUACCUCA and GGAGACCUAUCUAUACAUCCUAGUACCUCA are within error of each other in “pre-steady-state target cleavage rate” value: 0.00584 ± 0.0027 for the first, 0.00398 ± 0.0038 for the second.

GGAGUGGAUACUAUACAACCUAUACCUCA and GGAGAGGUUACUAAACAACCUACUACCUCA are within error of each other in “pre-steady-state target cleavage rate” value: 0.00334 ± 0.0019 for the first, 0.00353 ± 0.0034 for the second.

GGAGACGAAACUAUACAACCUAGUACCUCA and GGAGACGAUACUAUACAACCUACGACCUCA are within error of each other in “pre-steady-state target cleavage rate” value: 0.0035 ± 0.0025 for the first, 0.00449 ± 0.0018 for the second.

GGAGACGAAACUAUACAACGUACUACCUCA and GGAGACCUAACUAUACGACCUACUACCUCA are within error of each other in “pre-steady-state target cleavage rate” value: 0.00237 ± 0.0021 for the first, 0.00758 ± 0.0045 for the second.

GGAGACCUAAACUAUACAACCUACUACCUCA and GGAGACCUUACUAAACAACCUACUACCUCA are within error of each other in “pre-steady-state target cleavage rate” value: 0.00974 ± 0.0047 for the first, 0.00463 ± 0.0036 for the second.
